# Measured values taken from PubChem BioAssay AID624111 (Johns Hopkins Ion Channel Center, 2012).
# The whole screen tested about 4,000 compounds, of which about 60 (2%) were called active.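 The calls were made as follows: active = duplicate-averaged calcium fluorescence ratio at least three times the standard deviation of buffer wells, a nonspecific response in parental cells; inactive = the rest.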 Only a selection was taken, and actives are over-represented in it overall.
# Assay: nonspecific calcium signal in parental HEK293, confirmation, counter-screen for MrgX1 antagonist project, parental HEK293 cells, Fluo-4 calcium flux (AID 624111)
# Conditions: parental HEK293, Fluo-4 calcium fluorescence, FDSS; at 10 µM
row,Structure (SMILES),fluorescence ratio F(max-min)/F0
1,CCOC(=O)Nc1ccc2c(c1)N(C(=O)CCN1CCN(CCO)CC1)c1ccccc1CC2,inactive
2,COc1ccc([N+](=O)[O-])cc1NC(=O)COC(=O)/C=C/c1ccco1,inactive
3,COc1ccc(C(=O)CSc2n[nH]c(N)n2)cc1,inactive
4,O=C(Cn1c(-c2cncs2)nc2ccccc21)NC1CCCC1,inactive
5,Clc1ccc(C=NC23CN4CN(CN(C4)C2)C3)cc1,inactive
6,c1ccc(-c2[nH]ncc2-c2nc3ccccc3[nH]2)cc1,inactive
7,Cc1nonc1C1CCCN1Cc1nc(-c2ccc(F)cc2F)oc1C (configuration not stated),inactive
8,O=C(Cc1nc2ccccc2[nH]c1=O)c1ccc(Cl)cc1,inactive
9,Brc1ccccc1C1Nc2cccc3cccc(c23)N1,inactive
10,Cc1ccc(C(=O)COC(=O)CCN2C(=O)C3C4CC(C(Br)C4Br)C3C2=O)cc1 (configuration not stated),inactive
11,COCCNC(=O)C1CCN(S(=O)(=O)c2ccc3c(c2)OCCO3)CC1,inactive
12,O=C1CCCc2c1nc(-c1cccc(Cl)c1)n2O,inactive
13,CC(C)(C)Nc1c(-c2cccs2)nc2ccccn12,inactive
14,Cc1ccc(CS(=O)(=O)c2ncc(Cl)c(C(=O)Nc3nnc(C)s3)n2)cc1,inactive
15,Cc1cc2ncn(CCCCOc3ccccc3)c2cc1C,inactive
16,COc1cccc(CCNC(=O)COc2cccc3c2OC(C)(C)C3)c1,inactive
17,O=C(CCN1CCc2ccccc2C(O)(c2ccccc2)C1)c1ccc2c(c1)OCCO2 (configuration not stated),inactive
18,COc1ccc(OC)c(C(=O)c2ccc(Cl)cc2)c1,inactive
19,N#CC1=C(N)Oc2c(sc3ccccc23)C1c1ccco1 (configuration not stated),0.504 (active)
20,O=S(=O)(c1ccc2ccccc2c1)N1CCN(S(=O)(=O)N2CCOCC2)CC1,inactive
21,Cc1ccc(-n2cnc3ncnc(-c4ccccc4)c32)cc1,inactive
22,O=C(CSc1ncccn1)NC(=O)NCc1ccccc1,inactive
23,O=C(Nc1ccccc1)c1nnsc1S(=O)(=O)c1ccc(Cl)cc1,inactive
24,CC(C)CC(=O)NC(=S)NNC(=O)c1cccc([N+](=O)[O-])c1,inactive

row,Structure (SMILES),fluorescence ratio F(max-min)/F0
1,COc1ccccc1Oc1nc(-c2cccnc2)nc2ccccc12,inactive
2,Cc1ccc2cc(/C=N/Nc3ccc(C(=O)O)cc3)c(Cl)nc2c1,inactive
3,Nc1cc(OC(=O)c2ccccc2Br)nn1S(=O)(=O)c1ccccc1,inactive
4,Cc1ccc2nc(-c3ccc(NC(=O)CN(C)S(=O)(=O)c4ccccc4)cc3)sc2c1,inactive
5,CC1CCCCN1S(=O)(=O)c1ccc(C(=O)Nc2nnc(-c3cccs3)o2)cc1 (configuration not stated),inactive
6,Cc1nc(C)c(-c2csc(NCCc3ccccc3)n2)s1,inactive
7,OCCn1c(-c2ccccc2)csc1=Nc1ccccc1,inactive
8,CCOc1ccccc1C1CC(c2ccc(Cl)cc2)Nc2nc(N)nn21 (configuration not stated),inactive
9,CC1(C)CC2CC(C)(CN2c2ncnc3ccc(Br)cc23)C1 (configuration not stated),inactive
10,O=c1c2cc(Br)ccc2nc(-c2cccc(Cl)c2)n1O,inactive
11,O=C(Nc1ccc(Cl)cc1)Nc1ccc(Oc2cccnc2)nc1,inactive
12,CC(C)CNc1ncnc2c1cnn2Cc1ccc(Cl)cc1,inactive
13,O=C(COC(=O)c1ccc(NS(=O)(=O)c2cccs2)cc1O)Nc1ccc(F)cc1,inactive
14,O=C(Nc1ccccc1Cl)N1CCN(c2ccc3nncn3n2)CC1,inactive
15,Cc1ccc(N/C(N)=N/c2nc(C(F)(F)F)cc(C(F)(F)F)n2)cc1,inactive
16,Cc1cccc(NC(=O)COc2ccccc2C)n1,inactive
17,CCN(c1cccc(C)c1)S(=O)(=O)c1ccc(-c2coc(C)n2)cc1,inactive
18,COc1ccc(-c2cc(C(F)(F)F)nc(S(C)(=O)=O)n2)cc1OC,inactive
19,CCOC1CCCCC1NS(=O)(=O)c1ccc(Cl)cc1 (configuration not stated),inactive
20,Cc1cc(C)n(CCNC(=O)CC2C(=O)NCCN2Cc2ccc(C)o2)n1 (configuration not stated),inactive
21,C=CCOc1cccc(C2C(C(=O)c3ccc(C)o3)=C(O)C(=O)N2c2nnc(C)s2)c1 (configuration not stated),inactive
22,CCc1ccc(N(CC(=O)Nc2sc3c(c2C(=O)OC)CCCC3)S(C)(=O)=O)cc1,inactive
23,CCc1nnc(NC(=O)CSc2nc3c(c(=O)n2-c2ccccc2OC)SCC3)s1,inactive
24,O=C(c1ccc(OC2CCN(C(=O)c3cccnc3)CC2)cc1)N1CCCCCC1,inactive

row,Structure (SMILES),fluorescence ratio F(max-min)/F0
1,COc1ccc2c(c1)OC(O)(C(F)(F)C(F)F)CC2=O (configuration not stated),inactive
2,COCC(C)NC(=O)c1ccc(Cl)c(Cl)c1 (configuration not stated),inactive
3,CCCCC(=O)Nc1ccc2c(c1)C(=O)NC2=O,inactive
4,COC(=O)c1c(NC(=O)CN(c2ccc(C)c(C)c2)S(C)(=O)=O)sc2c1CCCC2,inactive
5,O=C(Nc1cccc(Cl)c1)c1cncn1-c1ccc(F)cc1,inactive
6,CCOC(=O)c1c(C)[nH]c(=S)c(C#N)c1-c1ccccc1,inactive
7,CCC(C)c1ccccc1N1CC(C(=O)N2CCN(S(=O)(=O)c3ccc(F)cc3)CC2)CC1=O (configuration not stated),inactive
8,CCCc1nc2c(c(=O)c3ccccc3n2C)c(=O)n1C1CCCCCC1,inactive
9,Cc1c(C(=O)N2CCCc3ccccc32)sc2nc(-c3ccccc3)cn12,inactive
10,Cc1ccc(Cc2cnc(N)s2)o1,inactive
11,CC(Oc1ccc(F)cc1)C(=O)Nc1ccccc1C(=O)NC1CC1 (configuration not stated),inactive
12,O=C1CCCN1CCCNC(=S)Nc1ccc(F)c(Cl)c1,inactive
13,Cc1ccc(C(C(=O)NC2CCCCC2)N(C(=O)c2csnn2)C2CC2)o1 (configuration not stated),inactive
14,O=C1C(Cc2ccc(O)cc2)NC(=S)N1Cc1ccccc1 (configuration not stated),inactive
15,Cc1nccn1CCC1CCCCN1C(=O)CCc1nnc(-c2ccsc2)o1 (configuration not stated),inactive
16,Cc1ccc(-n2[nH]c(C)c(/C=N/N3C(=O)c4cccc5cccc(c45)C3=O)c2=O)cc1,inactive
17,CCOc1cc(-c2conc2N)cc(OCC)c1OCC,inactive
18,CCOC(=O)c1cn(Cc2cccc(C)c2)nn1,inactive
19,Cc1[nH][nH]c(=O)c1C(c1ccc(-c2ccc(Cl)cc2)o1)c1c(C)[nH][nH]c1=O,inactive
20,O=C(c1cccs1)C1C(c2ccc(Br)cc2)NC(=S)NC1(O)C(F)(F)F (configuration not stated),inactive
21,Cc1ccc(NC2(C#N)C(=O)Nc3ccccc32)cc1 (configuration not stated),inactive
22,COc1ccc(C(=O)NC(=S)NNC(=O)c2c(-c3ccccc3)noc2C)cc1,inactive
23,O=C(NC1CCCCC1)C1c2ccccc2C(=O)N1Cc1ccco1 (configuration not stated),inactive
24,O=C(CC(O)(C(F)(F)F)C(F)(F)F)Nc1ccc(Cl)c(Cl)c1,inactive
